{
  "source": "PubChem BioAssay (NCI)",
  "note": "This is part of a sample that, as a whole, favours compounds with a hit. Of some 83,000 tested, about 20% had one in any assay.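 Results are percent growth after 48 hours of single-concentration exposure. 100 means growth as in untreated cells, lower positive values show inhibition; negative values down to -100 show cell death.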 A number with no mark means an inactive call. Active and inactive are the calls of the source.",
  "data": [
    {"tested_on": "SN12C renal", "assay": "NCI-60 one-dose screen, 48 h (100 = growth as untreated, 0 = no growth, -100 = all killed)", "conditions": "10 µM unless noted", "experimental": "Growth inhibition of the SN12C human tumor cell line is measured as a screen for anti-cancer activity. Cells are grown in 96 well plates and exposed to the test compound for 48 hours. Compounds are tested at a single concentration, which is 10^-5 M for most compounds. The reported endpoint is percent growth (GI% or GIPRCNT), where numbers from 0 - 100% represent growth inhibition, and numbers from -100% - 0 represent cell death. For example, a value of 40 represents 60% growth inhibition. A value of 0 means no net growth occurred over the course of the experiment. A value of -40 indicates 40% of cells at the beginning of the experiment died by the end of the experiment. A value of -100 means all cells are dead at the end of the experiment.\nNCI-60 Human Tumor Cell Lines Screen was performed using the standard one-dose NCI protocol, which is described in more detail at https://dtp.cancer.gov/discovery_development/nci-60/default.htm.\nCompounds with GIPRCNT values below 10 were considered active. Activity score was based on GIPRCNT using the following formula: […]\nScore is 0 for GIPRCNT values of 100 or above, 50 for GIPRCNT values of 0, and 100 for GIPRCNT values of -100.", "values": [
      {"smiles": "COc1cccc(C(=O)Cn2cc(/C=C(\\C#N)S(=O)(=O)c3ccccc3)c3ccccc32)c1", "growth": "83.7%"},
      {"smiles": "COc1cc(C2C3=C(COC3=O)N(CCO)c3cc4c(cc32)OCCO4)cc(OC)c1O", "note": "(stereo not given)", "growth": "39.8%"},
      {"smiles": "Cc1cccc(NC(=O)c2sc3nc4c(cc3c2N)CCCC4)c1C", "growth": "38.9%"},
      {"smiles": "CC1=C(CC(=O)c2cccc([N+](=O)[O-])c2)C(=O)c2ccccc2C1=O", "growth": "-36% (active)"},
      {"smiles": "O=C1/C(=C/c2cccc(O)c2)COc2ccc(O)cc21", "growth": "73.8%"},
      {"smiles": "CCOC(=O)C1=C(C)c2ccc(OC)c(OC)c2C1", "growth": "108%"},
      {"smiles": "COc1ccc(Br)c(/C=C2\\SC(=Nc3ccc(O)cc3)NC2=O)c1", "growth": "89.7%"},
      {"smiles": "Nc1ccccc1-c1ccc(-c2ccc(Cl)cc2)c2c1[nH]c1ccccc12", "growth": "66.5%"},
      {"smiles": "O=c1oc2ccc(F)cc2c(=O)n1-c1ccc(Br)cc1F", "growth": "-4.08% (active)"},
      {"smiles": "CC1CCCCN1CCCNC(=O)c1ccc2c(c1)sc1nc(-c3ccc(F)cc3)cn12", "note": "(stereo not given)", "growth": "99.6%"},
      {"smiles": "O=C1c2ccccc2C(=O)c2c1ccc1[nH]c(CCl)nc21", "growth": "-1.77% (active)"},
      {"smiles": "CCc1ccc(CNCC(O)c2ccccc2)cc1", "note": "(stereo not given)", "growth": "76.4%"},
      {"smiles": "CNCCNc1nc2ccccc2c2c(=O)c3cc(F)ccc3sc12", "growth": "67.2%"},
      {"smiles": "O=C(Nc1ccc(Cl)cc1)N1CCN(c2ccc3nncn3n2)CC1", "growth": "54.3%"},
      {"smiles": "CCN(CC)CCNC(=O)C(Cl)=C1C(Cl)=C(Cl)C(Cl)=C1Cl", "growth": "47.8%"},
      {"smiles": "O=C(Nc1ccc(-c2nc3cc4ccccc4cc3[nH]2)cc1)c1cccc(Br)c1", "growth": "44.6%"},
      {"smiles": "COc1ccccc1N1C(=N)S/C(=C\\c2ccc(OCc3ccccc3F)cc2)C1=O", "growth": "80.7%"},
      {"smiles": "COc1ccc(C2c3ccc4ccccc4c3Oc3ncn(CCCn4ccnc4)c(=N)c32)cc1OC", "note": "(stereo not given)", "growth": "61%"},
      {"smiles": "CN(C)CCCNCc1ccc(-c2ccc(F)c(Cl)c2)o1", "growth": "60.2%"},
      {"smiles": "O=C1c2cc(I)ccc2Oc2cc([N+](=O)[O-])ccc2N1c1ccc(Cl)cc1F", "growth": "90.8%"},
      {"smiles": "Cc1ccc(F)cc1NC(=O)c1cc(Cl)ccc1Nc1ccccc1", "growth": "32.1%"},
      {"smiles": "COc1cccc2c(=O)c3c(sc12)c(NCCCNCCO)nc1ccccc13", "growth": "56.5%"},
      {"smiles": "OCCNc1nc(Nc2ccc(C3=NN(c4cc(Cl)cc(Cl)c4)C(c4ccc(C(F)(F)F)cc4)C3)cc2)nc(N2CCOCC2)n1", "note": "(stereo not given)", "growth": "74.8%"},
      {"smiles": "COc1ccc(Cn2cc(Cn3cc(C=C4C(=O)NC(=O)NC4=O)c4ccccc43)nn2)cc1", "growth": "85.8%"},
      {"smiles": "COC(=O)/C(CCC=C(C)C)=C1\\[C@@H](OC(C)=O)C[C@@]2(C)[C@H]1C[C@@H](O)[C@H]1[C@@]3(C)CC[C@H](NC(=O)c4cnccn4)[C@@H](C)[C@@H]3CC[C@@]12C", "growth": "95.7%"},
      {"smiles": "CN1C(=O)N(C)C2(c3ccccc3)OC(=S)NC12c1ccccc1", "note": "(stereo not given)", "growth": "107%"},
      {"smiles": "Nc1nc(-c2cnccn2)nn1-c1nc2ccccc2s1", "growth": "101%"},
      {"smiles": "CCOC(=O)c1cnc2ccc(Cl)cc2c1NCCCN(C)C", "growth": "18.1%"},
      {"smiles": "CC[C@]1(O)C[C@@H]2CN(CCc3c([nH]c4ccccc34)[C@@](C(=O)OC)(c3cc4c(cc3OC)N(C)[C@H]3[C@@](O)(C(=O)OC)[C@H](OC(=O)CCCBr)[C@]5(CC)C=CCN6CC[C@]43[C@@H]65)C2)C1", "growth": "23.9%"},
      {"smiles": "Cc1cc2c(c(C)c1Cl)C(=O)/C(=C/c1ccco1)O2", "growth": "96%"},
      {"smiles": "COc1ccccc1C(=O)O/N=C(\\N)Cc1cccc2ccccc12", "growth": "67.3%"},
      {"smiles": "O=c1c2cc(F)ccc2sc2c(Nc3ccncc3)nc3ccccc3c12", "growth": "90%"},
      {"smiles": "O=C(NC1CCN(Cc2ccccc2)CC1)c1cc(C(=O)NC2CCN(Cc3ccccc3)CC2)cc(C(=O)NC2CCN(Cc3ccccc3)CC2)c1", "growth": "69.2%"},
      {"smiles": "COC(=O)c1cc2c(n1Cc1ccccc1)-c1oncc1CCC2", "growth": "73.2%"},
      {"smiles": "O=Nc1c(O)ccc2ccccc12.O=Nc1c(O)ccc2ccccc12.O=Nc1c([O-])ccc2ccccc12.[Fe+3]", "growth": "99.6%"},
      {"smiles": "CC[C@]1(O)C[C@@H]2CN(CCc3c([nH]c4ccccc34)[C@@](C(=O)OC)(c3cc4c(cc3OC)N(C)[C@H]3[C@@](O)(C(=O)OC)[C@H](OC(C)=O)[C@]5(CC)C=CCN6CC[C@]43[C@@H]65)C2)C1", "growth": "27%"},
      {"smiles": "CN(C)/C=C1\\SC(=Nc2ccc(Cl)cc2)NC1=O", "growth": "92.1%"},
      {"smiles": "COc1cc2cc3c(=O)n4c(cc5cc(OC)ncc54)c(=O)n3c2cn1", "growth": "98.6%"},
      {"smiles": "CCOc1ccc(Nc2ccnc3cc(Cl)ccc23)cc1", "growth": "7.43% (active)"},
      {"smiles": "COc1cccc(-c2nn(C)c3sc(C(=O)NCCN4CCN(c5ccccc5F)CC4)cc23)c1", "growth": "60.9%"}
    ]}
  ]
}
